Bioassay records from PubChem BioAssay.
The list is not random: actives were taken first. Their share in the collection is about 2.3%.
TAG inh: inhibitors of triacylglycerol accumulation, primary screen, cell-based, uHTS, fluorescence, H9c2 | H9c2 cells, Nile Red lipid (TAG) fluorescence; cells loaded with 200 µM oleic acid | inhibition, % at 12.5 µM | 230,000 compounds, 0.66% hits;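 active = pattern-corrected inhibition of lipid staining of at least 50% with the nuclear-stain viability signal not falling by more than 50%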
Jurkat NFkB inh: inhibitors of induced NF-kB luciferase reporter, primary screen, TCR NF-kB activation inhibitor project, cell-based, luminescence, uHTS. Jurkat, PMA/ionomycin-induced NF-kB luciferase reporter. inhibition, % at 4 µM. 330,000 compounds, 0.53% hits; in the data active = inhibition above about 50%
697 NFkB inh: inhibitors of PMA/ionomycin-induced NF-kB reporter, 697 cells, primary screen, B-cell NF-kB inhibitor project, cell-based, luminescence, uHTS; 330,000 compounds, 0.33% hits; AID 435022, 2010; 697 B-cell NF-kB luciferase reporter, 16 h; inhibition, % at 4 µM; in the data active = inhibition above about 35%
Shn3 3UTR inh: reduction of Shn3 3'UTR firefly luciferase signal, primary screen, Schnurri-3 inhibitor project, cell-based, Clone20 osteoblasts, set 2. 360,000 compounds, 0.52% hits. AID 588674, 2011. inhibition, % at 12.5 µM. Clone20 osteoblast Shn3 3'UTR firefly luciferase, 24 h;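 active = mean inhibition of at least 75% with every replicate also reaching 75%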
aSyn UTR inh: MLPCN primary screen, SNCA 5' untranslated region; alpha-synuclein 5'UTR reporter, inhibitor activity; inhibition, % (tested at 7.5 µM); 300,000 compounds, 0.82% hits; in the data active = inhibition above about 60%;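 also: H4 neuroglioblastoma cells stably carrying SNCA 5'UTR luciferase fusion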
Gli-Sufu antag: Gli-Sufu pathway antagonists, primary screen, luciferase luminescence, Sufu-KO-LIGHT cells, uHTS | inhibition, % at 5 µM | 340,000 compounds, 0.74% hits | AID 588413, 2011 | Sufu-KO-LIGHT fibroblasts, Gli luciferase reporter luminescence;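 active = inhibition above about 55%, limit read from the data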
Gli-Sufu confirm: Gli-SUFU pathway antagonists, confirmation, single concentration, luciferase luminescence, Sufu-KO-LIGHT cells | AID 602428, 2012 | inhibition, % at 5 µM | 2,500 compounds, 40% hits | shares compounds with Gli-Sufu antag | Gli luciferase reporter;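 active = mean inhibition at 5 µM reaching about 45%, limit read from the data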
Gli cytotox: cytotoxicity in Sufu-KO-LIGHT cells, confirmation, cytotoxicity control for Gli-SUFU antagonist project, cell-based, ATP luminescence, single concentration | shares compounds with Gli-Sufu antag | 2,500 compounds, 32% hits | AID 651994, 2013 | cytotoxicity, % at 5 µM;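 active = mean cytotoxicity at 5 µM above about 25%, limit read from the data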;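 also: cells exposed to compound overnight for roughly 16 to 18 hours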
Wnt3a counter: Wnt3a reporter signal inhibition, confirmation, counter-screen for Gli-SUFU antagonist project, Wnt-LIGHT cells, luminescence, single concentration. shares compounds with Gli-Sufu antag. Wnt3a-driven luciferase reporter. inhibition, % at 6.25 µM. 2,500 compounds, 20% hits;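 active = mean inhibition above about 25%, limit read from the data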
Numbers stand for hits; 0 = inactive; - = no result given.

SMILES | TAG inh | Jurkat NFkB inh | 697 NFkB inh | Shn3 3UTR inh | aSyn UTR inh | Gli-Sufu antag | Gli-Sufu confirm | Gli cytotox | Wnt3a counter
Clc1ccc2nc(-c3ccc4c(c3)OCO4)cn2c1 | 0 | 0 | 0 | 0 | 0 | 0 | - | - | -
Cn1c(SCC(=O)N(Cc2ccccc2)C(C)(C)C)nc2ccccc21 | - | 0 | 0 | 0 | 0 | 58 | 0 | 0 | 0
CCOCC(=O)Nc1cc([N+](=O)[O-])ccc1C | - | 0 | 0 | 0 | 0 | 91 | 0 | 0 | 0
Cc1cn2c(-c3ccncc3)nnc2s1 | 0 | 0 | 0 | 0 | 0 | 0 | 0 | 0 | 0
CC(O)C(NS(=O)(=O)c1ccc(Cl)cc1)C(=O)OCC(=O)c1ccc2c(c1)NC(=O)CO2 (stereo not drawn) | 0 | - | - | 0 | - | 0 | - | - | -
Cc1ncc(CO)c(/C=N/NC(=O)c2ccccc2Br)c1O | 0 | 0 | 0 | 0 | 0 | 0 | - | - | -
COc1ccc2c(c1OC)C(=O)N(c1ccc(O)cc1)C2=O | 0 | 0 | 0 | 0 | 0 | 0 | - | - | -
Cc1ccc(-c2cn(-c3ccc(OC(F)F)cc3)c3[n+]2CCCCC3)cc1 | 0 | 0 | 0 | 87.7 | 0 | 82.7 | 85.8 | 41.1 | 0
CCN(CC)c1ccc(C(NC(=O)C(C)C)c2ccc3cccnc3c2O)cc1 (stereo not drawn) | 0 | - | - | 0 | - | - | - | - | -
O=C(Nc1nnc(/C=C/c2ccccc2)s1)c1ccco1 | 0 | 0 | 0 | 0 | 0 | 0 | - | - | -
Cc1csc2ncnc(NCCc3ccccn3)c12 | 0 | 0 | 0 | 0 | 0 | 67 | 57 | 29 | 27
O=C(NC1CCCCCCC1)c1cc(COc2ccc3ncccc3c2)on1 | 0 | - | - | 88 | 0 | 73 | 73 | 28 | 0
CCn1nc(C)c(/C=N/NC(=O)Cn2nc(C)cc2C)c1C | - | 0 | 0 | 0 | 0 | 0 | - | - | -
O=C(O)c1ccc(NS(=O)(=O)c2cc(Cl)sc2Cl)cc1 | - | 0 | 0 | 0 | 0 | 0 | - | - | -
CCc1ccc(CN(C)C(=O)c2cc(COc3cccc4cnccc34)on2)cc1 | - | 0 | 0 | 86 | 0 | 65 | 62 | 25 | 0
CCC(C)CCN1C(N(C)C)=NC[C@@H]1CC(C)C (stereo partly drawn) | 0 | 0 | 0 | 0 | - | 71 | 56 | 0 | 0
COc1ccc(/C=N/NC(=O)c2[nH]c3ccc(Br)cc3c2-c2ccccc2)c(C(=O)O)c1OC | 0 | 0 | 0 | 0 | 0 | 0 | - | - | -
CCc1ccc(Nc2ncc3c(n2)CC(c2ccc(OC)cc2)CC3=O)cc1 (stereo not drawn) | 0 | 0 | 0 | 0 | 0 | 0 | - | - | -
COc1ccc(C(=O)Oc2c(CN3CCOCC3)cc(Cl)c3cccnc23)cc1 | 0 | 0 | 0 | 0 | 0 | 0 | - | - | -
CCC(=O)c1c(OCc2ccccc2)ccc2c(C)cc(=O)oc12 | - | 0 | 0 | - | 0 | - | - | - | -
CCOC(=O)c1cc(NC(=O)COc2ccc([N+](=O)[O-])cc2)cc(C(=O)OCC)c1 | - | 0 | 0 | 0 | 0 | 63 | 0 | 0 | 0
CC(NC(=O)c1ccc2ccccc2n1)c1ccc(Br)cc1 (stereo not drawn) | - | 0 | 0 | 0 | 0 | 0 | - | - | -
O=C(Nc1nccs1)c1cc(N2CCOCC2)nc2ccccc12 | - | 0 | 0 | 0 | 0 | 0 | - | - | -
COc1cccc(CN(C)C(=O)c2cccc(S(=O)(=O)N3CCN(c4ccc(F)cc4)CC3)c2)c1OC | 0 | 0 | 0 | 0 | 0 | 0 | 50.0 | 32.5 | 0
NC(=O)c1ccc(Br)c(S(=O)(=O)N2CCCCC2)c1 | - | 0 | 0 | 0 | 0 | 0 | - | - | -
CC(C)(C)c1ccc(-c2cnco2)cc1 | 0 | 0 | 0 | 0 | 0 | 0 | - | - | -
